Test results from PubChem BioAssay AID1159580 (chemical genetic matrix, 2015).
Hit rate of the full screen: of about 5,500 compounds, about 2,000 (36%) were called active. Roughly 18% stayed inconclusive and do not appear here. Rule as the data show it: active = normalized growth mostly below about 0.91 (no sharp cut-off); inconclusive = no clear call, values can overlap the other calls; inactive = mostly above about 0.92. Some of the results follow.

Assay: chemical genetic growth profiling, strain panel (AID 1159580);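 also: tested at 20 µM; growth read once vehicle control cultures reached saturation at 30 °C; 1 = growth at the plate median or of vehicle wells; lower values mean less growth of the strain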
Settings: growth OD

Measured: normalized growth

C[C@@H]1O[C@@H](O[C@H]2CC[C@]3(C=O)C4CC[C@]5(C)[C@@H](C6=CC(=O)OC6)CC[C@]5(O)C4CC[C@]3(O)C2)[C@H](O)[C@H](O)[C@H]1O (stereo not given in full)
inactive: S. cerevisiae deletion strains, locus YJR066W, strain TOR1, active compounds read low 0.953 | S. cerevisiae deletion strains, locus YJR075W, strain HOC1, active compounds read low 0.989 | S. cerevisiae deletion strains, locus YKL009W, strain mrt4, active compounds read low 1.05 | S. cerevisiae deletion strains, locus YKL068W, active compounds read low 0.991 | S. cerevisiae deletion strains, locus YKL085W, strain MDH1 (second series), active compounds read low 0.999 | S. cerevisiae deletion strains, locus YKL085W, strain MDH1, active compounds read low 0.999 | S. cerevisiae deletion strains, locus YKL160W, strain elf1, active compounds read low 1.01 | S. cerevisiae deletion strains, locus YKL190W, strain CNB1, active compounds read low 0.988 | S. cerevisiae deletion strains, locus YKR001C, strain vps1, active compounds read low 0.995 | S. cerevisiae deletion strains, locus YKR026C, strain gcn3, active compounds read low 0.997 | S. cerevisiae deletion strains, locus YKR091W, strain srl3, active compounds read low 0.997 | S. cerevisiae deletion strains, locus YLL001W, strain dnm1, active compounds read low 1.01 | S. cerevisiae deletion strains, locus YLL026W, active compounds read low 0.995 | S. cerevisiae deletion strains, locus YLL041C, strain sdh2, active compounds read low 1 | S. cerevisiae deletion strains, locus YLR027C, strain aat2, active compounds read low 0.999 | S. cerevisiae deletion strains, locus YLR039C, strain RIC1, active compounds read low 0.977 | S. cerevisiae deletion strains, locus YLR058C, strain SHM2, active compounds read low 0.981 | S. cerevisiae deletion strains, locus YLR102C, strain apc9, active compounds read low 0.997 | S. cerevisiae deletion strains, locus YLR113W, strain HOG1, active compounds read low 0.952 | S. cerevisiae deletion strains, locus YLR221C, strain rsa3, active compounds read low 1.01 | S. cerevisiae deletion strains, locus YLR258W, strain gsy2, active compounds read low 0.991 | S. cerevisiae deletion strains, locus YLR262C, strain YPT6 (second series), active compounds read low 1.01 | S. cerevisiae deletion strains, locus YLR262C, strain YPT6, active compounds read low 0.914 | S. cerevisiae deletion strains, locus YLR268W, strain sec22, active compounds read low 1.01 | S. cerevisiae deletion strains, locus YLR320W, strain mms22, active compounds read low 0.989 | S. cerevisiae deletion strains, locus YLR330W, strain CHS5, active compounds read low 1 | S. cerevisiae deletion strains, locus YLR342W, strain FKS1 (second series), active compounds read low 1.06 | S. cerevisiae deletion strains, locus YLR342W, strain FKS1, active compounds read low 0.999 | S. cerevisiae deletion strains, locus YLR357W, strain rsc2, active compounds read low 0.959 | S. cerevisiae deletion strains, locus YLR370C, strain arc18, active compounds read low 1.01 | S. cerevisiae deletion strains, locus YLR371W, strain rom2, active compounds read low 0.978 | S. cerevisiae deletion strains, locus YLR384C, strain iki3, active compounds read low 0.987 | S. cerevisiae deletion strains, locus YLR418C, strain cdc73, active compounds read low 0.964 | S. cerevisiae deletion strains, locus YML016C, strain PPZ1, active compounds read low 0.995 | S. cerevisiae deletion strains, locus YML032C, strain rad52, active compounds read low 0.991 | S. cerevisiae deletion strains, locus YML120C, strain ndi1, active compounds read low 0.994 | S. cerevisiae deletion strains, locus YML124C, strain tub3, active compounds read low 0.983 | S. cerevisiae deletion strains, locus YMR058W, strain fet3, active compounds read low 1 | S. cerevisiae deletion strains, locus YMR078C, strain ctf18, active compounds read low 0.976 | S. cerevisiae deletion strains, locus YMR125W, strain sto1, active compounds read low 0.969 | S. cerevisiae deletion strains, locus YMR129W, active compounds read low 0.998 | S. cerevisiae deletion strains, locus YMR205C, strain PFK2, active compounds read low 0.954 | S. cerevisiae deletion strains, locus YMR223W, strain ubp8, active compounds read low 0.962 | S. cerevisiae deletion strains, locus YMR231W, strain pep5, active compounds read low 0.998 | S. cerevisiae deletion strains, locus YMR307W, strain GAS1, active compounds read low 0.977 | S. cerevisiae deletion strains, locus YNL067W, strain RPL9B, active compounds read low 0.975 | S. cerevisiae deletion strains, locus YNL071W, strain lat1, active compounds read low 1 | S. cerevisiae deletion strains, locus YNL183C, strain NPR1, active compounds read low 0.965 | S. cerevisiae deletion strains, locus YNL209W, strain ssb2, active compounds read low 1 | S. cerevisiae deletion strains, locus YNL233W, strain BNI4, active compounds read low 0.999 | S. cerevisiae deletion strains, locus YNL248C, strain rpa49, active compounds read low 1.01 | S. cerevisiae deletion strains, locus YNL250W, strain rad50, active compounds read low 0.993 | S. cerevisiae deletion strains, locus YNL271C, strain bni1, active compounds read low 0.985 | S. cerevisiae deletion strains, locus YNL298W, strain CLA4, active compounds read low 1 | S. cerevisiae deletion strains, locus YNL307C, strain MCK1, active compounds read low 0.992 | S. cerevisiae deletion strains, locus YNL322C, strain KRE1 (second series), active compounds read low 1.01 | S. cerevisiae deletion strains, locus YNL322C, strain KRE1, active compounds read low 0.994 | S. cerevisiae deletion strains, locus YNR049C, strain mso1, active compounds read low 1.01 | S. cerevisiae deletion strains, locus YNR052C, strain pop2, active compounds read low 0.998 | S. cerevisiae deletion strains, locus YOL006C, strain TOP1, active compounds read low 1.12 | S. cerevisiae deletion strains, locus YOL012C, strain htz1 0.98 | S. cerevisiae deletion strains, locus YOL147C, strain pex11, active compounds read low 0.998 | S. cerevisiae deletion strains, locus YOR001W, strain rrp6, active compounds read low 1 | S. cerevisiae deletion strains, locus YOR061W, strain CKA2, active compounds read low 0.973 | S. cerevisiae deletion strains, locus YOR069W, strain VPS5, active compounds read low 1 | S. cerevisiae deletion strains, locus YOR070C, strain gyp1, active compounds read low 0.999 | S. cerevisiae deletion strains, locus YOR080W, strain dia2, active compounds read low 0.988 | S. cerevisiae deletion strains, locus YOR083W, strain WHI5, active compounds read low 1.01 | S. cerevisiae deletion strains, locus YOR106W, strain vam3, active compounds read low 0.998 | S. cerevisiae deletion strains, locus YOR136W, strain idh2, active compounds read low 1 | S. cerevisiae deletion strains, locus YOR144C, strain elg1, active compounds read low 0.993 | S. cerevisiae deletion strains, locus YOR184W, strain ser1, active compounds read low 0.975 | S. cerevisiae deletion strains, locus YOR231W, strain MKK1, active compounds read low 0.996 | S. cerevisiae deletion strains, locus YOR265W, strain rbl2, active compounds read low 0.999 | S. cerevisiae deletion strains, locus YOR270C, strain vph1, active compounds read low 1.02 | S. cerevisiae deletion strains, locus YOR290C, strain snf2, active compounds read low 0.994 | S. cerevisiae deletion strains, locus YOR316C, strain cot1, active compounds read low 0.991 | S. cerevisiae deletion strains, locus YPL051W, strain arl3, active compounds read low 1.01 | S. cerevisiae deletion strains, locus YPL055C, strain LGE1, active compounds read low 1 | S. cerevisiae deletion strains, locus YPL078C, strain atp4, active compounds read low 1.02 | S. cerevisiae deletion strains, locus YPL106C, strain sse1, active compounds read low 0.977 | S. cerevisiae deletion strains, locus YPL240C, strain hsp82, active compounds read low 1.01 | S. cerevisiae deletion strains, locus YPL241C, strain CIN2, active compounds read low 0.995 | S. cerevisiae deletion strains, locus YPL256C, strain CLN2, active compounds read low 0.987 | S. cerevisiae deletion strains, locus YPR119W, strain clb2, active compounds read low 1 | S. cerevisiae deletion strains, locus YPR141C, strain kar3, active compounds read low 0.98 | S. cerevisiae deletion strains, locus YPR163C, strain tif3, active compounds read low 0.983 | S. cerevisiae deletion strains, locus YPR167C, strain met16, active compounds read low 1 | S. cerevisiae deletion strains, strain wtn01, active compounds read low 1.03 | S. cerevisiae strains, strain wild type, active compounds read low 0.989
